# In all, about 16,000 compounds went through this assay and about 5,700 (36%) were called active. Inconclusive results (about 24%) are left out. The list shows a part of the results. Unmarked numbers belong to inactive results. Calls come from the whole dose curve; as a rule, active = well fitted curve in the direction sought with a large enough effect; inconclusive = small, poorly fitted or top-dose-only effect, or effect the other way; inactive = no such curve, though single readings can be large or run the other way.
# Target: Cytochrome P450 1A2 (Homo sapiens) (UniProt P05177)
# Sequence (P05177 whole entry, looked up): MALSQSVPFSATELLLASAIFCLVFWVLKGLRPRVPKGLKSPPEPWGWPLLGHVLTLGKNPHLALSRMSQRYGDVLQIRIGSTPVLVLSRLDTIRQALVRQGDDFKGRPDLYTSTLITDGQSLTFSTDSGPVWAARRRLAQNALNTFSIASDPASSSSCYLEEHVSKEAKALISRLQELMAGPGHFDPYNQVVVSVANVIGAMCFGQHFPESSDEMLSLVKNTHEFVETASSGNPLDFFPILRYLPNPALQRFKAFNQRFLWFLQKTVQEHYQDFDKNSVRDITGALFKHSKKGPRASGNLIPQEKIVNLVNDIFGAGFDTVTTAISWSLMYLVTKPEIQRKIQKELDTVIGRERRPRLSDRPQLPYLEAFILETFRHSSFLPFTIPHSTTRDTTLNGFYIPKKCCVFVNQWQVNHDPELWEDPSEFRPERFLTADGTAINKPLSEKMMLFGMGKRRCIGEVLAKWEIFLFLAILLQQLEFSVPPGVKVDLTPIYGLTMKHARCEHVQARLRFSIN
# Assay: Cytochrome panel assay with activity outcomes
# Conditions: recombinant CYP, pro-luciferin dealkylation, luminescence, p450-cyp1a2; series mostly up to 57.1 µM; activity, negative = inhibition: at the top concentration
# % is set by controls: 0 for no effect and ±100 for the full control effect.
SMILES,"activity, negative = inhibition",AC50
O=C(COc1ccc(Br)cc1)Nc1ccc([N+](=O)[O-])cn1,,2000 nM (active)
COC(=O)c1c(-c2ccccc2)csc1NC(=O)CSc1ncnc2sc(C)c(C)c12,-28.3%,
COCCn1c(=O)c(-c2cccc(C#N)c2)nc2cnc(Oc3ccccc3)nc21,,15800 nM (active)
c1ccc(-c2nc(NCc3cccnc3)c3ccccc3n2)cc1,,1120 nM (active)
O=C(CN(Cc1ccco1)C(=O)c1ccccc1)Nc1ccc(Cl)c(Cl)c1,,14100 nM (active)
CCOC(=O)c1c(C)nc2sc3c(=O)n(-c4ccc(C)cc4)cnc3c2c1-c1ccc(OC)cc1,12.7%,
COc1ccc(CCN(C)CCC(=O)Nc2c(C)cc(C)cc2C)cc1OC,1.14%,
NCCn1c(=O)c(CCc2ccccc2)nc2cncnc21,,12600 nM (active)
Cc1ccnn2cc3c(=O)n(C)c(=O)n(C)c3c12,,12600 nM (active)
O=C(c1cnccn1)N1CCC2(CC1)CN(c1ccncc1)C2,-0.142%,
CSc1nncc(/C(C)=N\Nc2ccccc2)n1,,12600 nM (active)
Cc1ccc(NC(=O)CCC(=O)NNC(=O)c2cccs2)c(C)c1,-14.3%,
COc1ccc(N2CCN(S(=O)(=O)c3ccc4c(c3)CCCC4)CC2)c([N+](=O)[O-])c1,-18.7%,
Cn1cnc2c(NC3CCCC3)ncnc21,,12600 nM (active)
COC(=O)c1cc(C(=O)c2ccc(Cl)cc2Cl)cn1C,,2510 nM (active)
CCCCNC(=O)CSc1nc2ccccc2c(=O)n1CCNC(C)=O,-6.64%,
COc1c2occc2c(OC)c2c(=O)cc(C)oc12,,20 nM (active)
c1ccc2c(CC3NCCN3)cccc2c1,-7.37% [at 11.4 µM],
COC(=O)N1CCC2(CC1)CCN(c1cccc(-c3ccccc3)c1)CC2,-8.58%,
c1ccc(-c2ccc3c(c2)c2c4n3CCN=C4CCC2)cc1,,2820 nM (active)
CCNc1ncc2nc(-c3cccs3)c(=O)n(C[C@H]3CCCO3)c2n1,,2510 nM (active)
O=C(O)C[C@H](Cc1ccc2c(c1)OCO2)C(=O)O,-20% [at 11.4 µM],
CCOC(=O)c1[nH]c(COC(=O)CCOc2ccccc2OC)c(C(=O)OCC)c1C,,8910 nM (active)
N[C@H](CCC(=O)NCC(=O)O)C(=O)O,-17.4%,
CN(C)CC(O)COc1ccc(C(C)(C)c2ccc(OCC(O)CN(C)C)cc2)cc1 (centres undefined),-5.06%,

SMILES,"activity, negative = inhibition",AC50
COc1ccc(C(=O)O/N=C/c2ccc(S(=O)c3ccc(Cl)cc3)nc2)cc1 (centres undefined),-7.11%,
COc1ccc(NC(=O)N2CC[C@@]3(CCCN(C(=O)c4csnn4)C3)C2)cc1,-8.96%,
O=c1c(O)c(-c2cc(O)c(O)c(O)c2)oc2cc(O)cc(O)c12,,5010 nM (active)
COc1ccccc1-c1nc(NCc2cnc(C)cn2)c2ccccc2n1,,5010 nM (active)
COc1ccccc1CNCc1cccs1,,251 nM (active)
COc1ncc2nc(-c3cn(C)c4ccccc34)c(=O)n(C)c2n1,,1000 nM (active)
CC(C)NC(=O)N1CCN(c2ccncc2S(=O)(=O)N2CCOCC2)CC1,-4.14%,
CN(C)c1ccc(-c2nc(NCc3cccnc3)c3ccccc3n2)cc1,,1580 nM (active)
CCOC(=O)C1=C(CSc2nc3ccccc3s2)NC(=O)NC1c1cc(C)ccc1C (centres undefined),-22.3%,
O=C(O)c1nn(-c2ccccc2)ccc1=O,-8.64%,
COc1cccc2c1OC1(C)CC2/C(=C(\C)O)C(=O)N1 (centres undefined),-14.3%,
Cc1ccc(S(=O)(=O)N[C@H]2COC(=O)[C@H](C)COC(=O)[C@H](C)NC(=O)C/C=C\[C@H]2C)cc1,4.67% [at 11.4 µM],
CC1(C)C2([N+](=O)[O-])CN3CC1([N+](=O)[O-])CN(C2)C31CCCC1,5.96%,
O=c1oc2ccccc2cc1-c1csc(NN=C2CCCCC2)n1,,891 nM (active)
c1ccc(-c2nc(N3CCCCCC3)nc(-n3ccnc3)n2)cc1,,1260 nM (active)
O=C(O)c1cc2c(o1)CCC/C2=N\O,-4.91%,
CCN(CC)CCC(=O)Nc1ccc2c(c1)N(C(=O)CN(CC)CC)c1ccccc1CC2,-2.39%,
Cc1cccc(CNc2nc(-c3ccoc3)nc3ccccc23)c1,,1260 nM (active)
Cc1cccc(NC2=NC(=S)N(c3ccc(C(=O)O)cc3)C23CCCCC3)c1,-0.631%,
C[C@@H]1C[C@@H]2[C@H]3CCC4=CC(=O)C=C[C@]4(C)[C@]3(Cl)[C@@H](O)C[C@@]2(C)[C@@]1(O)C(=O)CO,-1%,
Cc1cnc(CNc2ncncc2-c2ccc3c(c2)OCO3)cn1,,2000 nM (active)
COC(=O)c1sccc1NC(=O)c1cc(-c2ccc(C)cc2C)nc2ccccc12,-22.7%,
CO[C@H]1COC(=O)C/C=C\[C@H](C)COC(=O)[C@@H](C)NC(=O)C/C=C\[C@@H]1C,-2.38% [at 11.4 µM],
Cc1cc(C)c2c(-n3cccc3)n[nH]c2n1,,3550 nM (active)

# Source: PubChem BioAssay AID1851 (National Center for Advancing Translational Sciences (NCATS), 2009)
